Screening data from PubChem BioAssay.
Hits are enriched below; roughly 3.7% of the tested compounds scored in any of these assays.
Anthrax LF prot: Bacillus anthracis LF protease inhibitors, primary screen, biochemical, multiplex microsphere, MLPCN library; inhibition, % at 10 µM; Lethal factor (Bacillus anthracis), P15917; AID 588501, 2011; hit rate 0.12% among 360,000; multiplex microsphere protease cleavage assay; note: plate controls were buffer without enzyme for full effect and enzyme alone for no effect
BoNT-A LC inh2: BoNT/A light chain protease inhibitors, primary screen, biochemical, flow cytometry, MLPCN library; Botulinum neurotoxin type A light chain protease (Clostridium botulinum A str. ATCC 3502); multiplex microsphere protease substrate cleavage; inhibition, % at 10 µM; hit rate 0.17% among 360,000; AID 588499, 2011; note: plate controls were buffer without enzyme for full effect and enzyme alone for no effect
Bead autofluor: compound fluorescence in toxin protease inhibitor counterscreen; compound autofluorescence counterscreen, microsphere flow cytometry; stronger effect = higher value; fluorescence intensity (no concentration beside the values); hit rate 3.1% among 360,000; in the data active = fluorescence intensity above about 16000; inconclusive = no clear call, values can overlap the other calls
MazEF act: activators of E. coli MazEF toxin-antitoxin RNase, primary screen, biochemical, fluorescence, uHTS. Endoribonuclease toxin MazF (Escherichia coli (strain K12)), P0AE70. FAM/BHQ RNA-DNA oligo cleavage fluorescence, 5 h. activation, % at 20 µM. hit rate 0.32% among 350,000; in the data active = activation above about 50%
Target sequence (P0AE70 whole entry, looked up): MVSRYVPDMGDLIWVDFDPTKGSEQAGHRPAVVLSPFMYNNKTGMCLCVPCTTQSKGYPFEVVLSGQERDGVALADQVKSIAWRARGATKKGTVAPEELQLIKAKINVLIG
BoNT-F LC inh: BoNT/F light chain protease inhibitors, primary screen, biochemical, flow cytometry, MLPCN library; Botulinum neurotoxin type F light chain protease (Clostridium botulinum); Multiplex microsphere protease cleavage assay; inhibition, % at 10 µM; hit rate 0.22% among 360,000; AID 588497, 2011; in the data active = inhibition above about 35%, passing the limit was not always enough; inconclusive = no clear call, values can overlap the other calls; note: plate controls were buffer without enzyme for full effect and enzyme alone for no effect
BoNT-A LC CP1: BoNT/A light chain protease inhibitors, confirmation, biochemical, flow cytometry, cherry pick 1. shares compounds with BoNT-F LC inh. multiplex microsphere protease assay. hit rate 3% among 720. inhibition, % at 10 µM. AID 602139, 2011; in the data active = inhibition above about 32%
BoNT-F LC CP1: BoNT/F light chain protease inhibitors, confirmation, biochemical, flow cytometry, cherry pick 1 | shares compounds with BoNT-F LC inh | multiplex microsphere protease cleavage assay | inhibition, % at 10 µM | 720 tested, under 10 active | AID 602140, 2011; call rule not given here
Anthrax LF CP1: Bacillus anthracis LF protease inhibitors, confirmation, biochemical, multiplex microsphere, cherry pick 1; shares compounds with BoNT-F LC inh; 720 tested, under 10 active; multiplex microsphere protease cleavage assay; inhibition, % at 10 µM; call rule not given here
BoNT-A LC CP2: BoNT/A light chain protease inhibitors, confirmation, biochemical, flow cytometry, cherry pick 2 | shares compounds with BoNT-A LC inh2 | inhibition, % at 10 µM | hit rate 10% among 150 | multiplex microsphere protease cleavage assay; in the data active = inhibition above about 24%
Anthrax LF CP2: Bacillus anthracis LF protease inhibitors, confirmation, biochemical, multiplex microsphere; shares compounds with BoNT-A LC inh2; multiplex microsphere protease cleavage assay; inhibition, % at 10 µM; hit rate 7% among 150; in the data active = inhibition above about 25%
BoNTF LC inh 2: BoNT/F light chain protease inhibitors, confirmation, biochemical, flow cytometry, cherry pick 2. inhibition, % at 10 µM. hit rate 7% among 150. shares compounds with BoNT-A LC inh2. multiplex microsphere protease cleavage assay; in the data active = inhibition above about 25%
An asterisk follows results filed as active; ? = inconclusive; . = no result given; + = active, no number. Cut-off read from the data, not from the text of the source, unless noted: active = inhibition above about 30%; inconclusive = no clear call, values can overlap the other calls; inactive = below that.

SMILES	Anthrax LF prot	BoNT-A LC inh2	Bead autofluor	MazEF act	BoNT-F LC inh	BoNT-A LC CP2	Anthrax LF CP2	BoNTF LC inh 2	others
COc1ccc(NS(=O)(=O)c2cccc(C(=O)Nc3ccccc3C(=O)O)c2)cc1	2.7	-0.7	4460	-5.9	?	.	.	.	BoNT-A LC CP1=-0.7;BoNT-F LC CP1=-2.1;Anthrax LF CP1=4.3
CC1CCN(c2ccc3c(c2)S(=O)(=O)c2cccc(C(=O)NC[C@@H]4CCCO4)c2C3=O)CC1	4.2	2.1	3805	-42.5	-5.5	2.0	0.8	5.4
COc1ccc(NC(=O)C2CCCCN2S(=O)(=O)c2ccc(F)cc2)cc1 (centres undefined)	-2.4	0.5	4260	0.3	-4.4	.	.	.
CC1(C(=O)NS(=O)(=O)c2ccc3c(c2)CCO3)CCN1C(=O)CCC1CCCC1 (centres undefined)	3.5	-0.3	2865	.	-12.9	.	.	.
CCN(CC)S(=O)(=O)c1cccc(S(=O)(=O)N2CCCCC2)c1	-6.7	-0.8	5442	-8.2	-9.7	.	.	.
CC(=O)NCCn1ccc2ccccc21	2.9	-0.5	2365	6.5	-7.6	.	.	.
CCCC(=O)Nc1ccc2c(c1)nc(CN1CCN(C(=O)OCC)CC1)n2CC	23.4	3.0	3739	0.8	4.4	.	.	.
O=C(Nc1cccc(C(=O)N2CCOCC2)c1)C1CCCC1	-1.5	-0.3	3713	4.6	-0.3	.	.	.
Cc1c(C)c2c(OCC(=O)N3CCC(C(N)=O)CC3)cc3c(c2oc1=O)CCC(C)(C)O3	5.4	0.2	5440	12.1	1.9	.	.	.
OC(CC1CC12c1ccccc1-c1ncccc12)(c1ccccc1)c1ccccc1 (centres undefined)	-6.8	0.0	5889	0.2	1.8	.	.	.
CCc1nc2c(OCCC3CCCCC3)cccn2c1N(C)C(=O)c1ccc(OC)cc1	-7.0	-0.1	3960	.	2.1	.	.	.
Cc1cccc(NC(=O)C(C)Sc2nnc(-c3cccnc3)o2)c1 (centres undefined)	2.7	1.4	8611	-18.2	2.6	.	.	.
c1ccc(-c2cnn3c(-c4ccccc4)c(-c4ccccc4)nc3n2)cc1	20.8	37.0*	5602	+	20.9	.	.	.	BoNT-A LC CP1=26.1;BoNT-F LC CP1=23.2;Anthrax LF CP1=10.9
O=C(NC1CCCCC1)c1cccc2c1C(=O)c1ccc(N3CCC(Cc4ccccc4)CC3)cc1S2(=O)=O	34.1*	26.2	5311	-693.4	14.2	8.4	8.2	12.1
CCOc1ccc(NC(=O)CN(C)C(=O)c2ccc3c(c2)S(=O)(=O)N=C2CCCCCN23)cc1OCC	110.1*	93.9*	5175	7.5	87.4*	2.5	-0.5	1.1
COc1ccc(S(=O)(=O)NCc2ccc3c(c2)cc(C)n3C)cc1	-94.5	79.4*	1230	-16.1	-108.5	24.2*	13.9	-15.3
CCOC(=O)C1=C(CC)OC(N)=C(C#N)C1c1ccsc1 (centres undefined)	-1.9	-0.4	2439	4.3	5.2	.	.	.
Cc1cc2cc(CNS(=O)(=O)c3ccccc3)ccc2n1C	-64.2	83.3*	1735	-13.8	-103.4	22.7	14.4	-26.4
CCc1cccc2c(C(=O)COC(=O)c3ccc(O)cc3)c[nH]c12	-1.8	-1.1	8987	-1.7	-18.5	7.7	14.6	36.8*
O=C(Nc1ccccc1)OC1CCCCc2cccnc21 (centres undefined)	30.1*	?	3832	3.2	?	.	.	.	BoNT-A LC CP1=0.8;BoNT-F LC CP1=2.4;Anthrax LF CP1=-2.3
Cn1c(=O)c(/C=C/c2ccccc2)nc2ccccc21	15.9	48.8*	2731	2.7	2.9	.	.	.	BoNT-A LC CP1=39.9*;BoNT-F LC CP1=7.2;Anthrax LF CP1=20.6
Cn1cc(/C=C(\NC(=O)c2ccccc2)C(=O)NCCCN2CCOCC2)c2ccccc21	1.3	2.1	5376	9.4	8.4	.	.	.
COCCNC(=O)NC1(C(F)(F)F)Oc2ccc(Cl)cc2O1 (centres undefined)	8.6	-0.2	10005	2.4	-0.1	.	.	.
F[B-](F)(F)COc1ccccc1	-5.3	-0.1	3003	-3.9	-4.3	.	.	.
Cc1c(NC(=O)c2ccccc2N(C)S(=O)(=O)c2ccccc2)c(=O)n(-c2ccccc2)n1C	-25.4	43.7*	6019	7.3	48.5*	.	.	.	BoNT-A LC CP1=0.7;BoNT-F LC CP1=3.3;Anthrax LF CP1=-0.9
SMILES	Anthrax LF prot	BoNT-A LC inh2	Bead autofluor	MazEF act	BoNT-F LC inh	BoNT-A LC CP2	Anthrax LF CP2	BoNTF LC inh 2	others
CCOC(=O)c1[nH]c(=O)[nH]c1CSc1nc(C)cc(C)n1	-1.7	-0.2	4731	1.1	-3.3	.	.	.
CC1CCC(NC(=O)C2CCN(S(=O)(=O)c3cccc4nonc34)CC2)CC1 (centres undefined)	2.0	-0.9	3648	15.1	-1.6	.	.	.
Cc1[nH]c2ccccc2c1C(=O)COC(=O)c1ccccc1O	0.3	-0.9	3305	11.7	-2.4	5.2	4.1	15.7
C/C(=N\NC(=O)C1(C)CC1(Br)Br)c1cccc(NC(=O)c2ccc(C)o2)c1 (centres undefined)	-4.0	0.0	5698	-2.0	-3.3	.	.	.
COc1cc(CNc2ncc(-c3ccc(Cl)cc3)n2C)cc(OC)c1OC	-4.5	-2.6	3916	-3.5	-7.4	.	.	.
CN(C)c1ccc(/C=C2/C[N+](C)(C)C/C(=C/c3ccc(N(C)C)cc3)C2=O)cc1	40.9*	85.5*	7292	-1.8	-27.3	47.7*	28.4*	-3.6
COc1ccc(-c2cccc(NC(=O)c3cccs3)c2)nn1	.	.	.	7.3	.	.	.	.
CCc1ccc(CN2C(=O)CCC2(C)C(=O)NC2CCCC2)cc1 (centres undefined)	-10.5	3.5	15084	10.1	4.4	.	.	.
CC1CCN(c2ccc3c(c2)S(=O)(=O)c2cccc(C(=O)NC4CC4)c2C3=O)CC1	-2.4	1.4	3947	-37.2	1.1	5.4	6.1	13.1
CCOC(=O)c1cnc(-n2nc(C)cc2C)nc1NCc1ccccc1	5.1	3.0	?	4.1	-3.3	.	.	.
Cc1nn(Cc2ccccc2)c(C)c1NC(=O)c1cc2nc(-c3ccco3)cc(C(F)(F)F)n2n1	.	.	.	2.9	.	.	.	.	BoNT-A LC CP1=-1.1;BoNT-F LC CP1=0.6;Anthrax LF CP1=3.8
CCOC(=O)N1CCN(C(=O)c2ccc(C)c(S(=O)(=O)Nc3ccccc3)c2)CC1	-2.5	0.6	3457	-2.1	34.5*	.	.	.	BoNT-A LC CP1=0.4;BoNT-F LC CP1=-2.6;Anthrax LF CP1=1.3
CCc1cccc2c(C(=O)COC(=O)c3ccccc3)c[nH]c12	0.9	0.7	2332	11.5	-7.6	7.6	13.5	24.9*
